The source of these data is PubChem BioAssay.

A short description of assay [1]: antimalarial activity against Dd2 strain (AID 2302;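 active means growth inhibition above 50% at the single 2 µM test dose, taken to imply half-maximal potency below 2 µM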;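 further: 0% = DMSO untreated growth and 100% = chloroquine plus artemisinin killed control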). The note with it: P. falciparum Dd2 in RBCs, LDH growth readout, 72 h; at 2 µM; stronger effect = higher value.
A short description of assay [2]: human hepatoma cell viability loss – ATP luminescence, cytotoxicity control for P. falciparum antimalarial project, primary screen (AID 2303;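 active means inhibition above 50%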;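 further: 0% = DMSO wells and 100% = digitonin-killed cells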). The note with it: HepG2 viability, 24-48 h, at 10 µM, stronger effect = higher value.
Assay [3] deals with L-lactate dehydrogenase (Plasmodium falciparum (isolate CDC / Honduras)) (UniProt Q27743). Description: PfLDH activity inhibition – cell lysate, 3D7 strain, counter-screen for P. falciparum growth inhibition project (AID 2304).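 Further: 0% = vehicle and 100% = reference inhibitor.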 Particulars: P. falciparum 3D7 crude extract, LDH APAD/NBT absorbance; at 2 µM; stronger effect = higher value. For orientation: A counterscreen serves to expose hits that act by an unwanted route or on another target.

A short description of assay [4]: inhibition of 3D7 malaria parasite growth – strain 3D7 (AID 2306).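 Further: 0% = DMSO wells and 100% = chloroquine plus artemisinin control wells.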 Particulars: P. falciparum 3D7 erythrocytic growth, LDH absorbance, 72 h; at 2 µM; stronger effect = higher value.
The nature of assay [5]: P. berghei load reduction in hepatocytes – cell-based, HepG2, luciferase luminescence, HepG2 viability, primary screen (AID 624349; in the data active means parasite load remaining mostly below about 12%, no sharp cut-off; inactive means mostly above about 10%;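 further: 100% = mean of DMSO negative control wells on the same plate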). Particulars: P. berghei liver stage in HepG2, luciferase luminescence, concentration not given here; parasite load remaining: stronger effect = lower value; viability: measured here: HepG2 viability without parasites.
Assay [6] concerns the target Calcium-dependent protein kinase 1 (Plasmodium falciparum (isolate 3D7)) (UniProt P62344). Description: PfCDPK1 kinase inhibitors, biochemical, TCAMS library (AID 1159585; cut-off not given, nearly all actives have IC50 up to about 0.98 µM;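 further: inhibitors leave more ATP so luminescence rises with inhibition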). Particulars: recombinant PfCDPK1, Kinase-Glo ATP depletion luminescence. A general note: In Kinase-Glo more light means more ATP remaining.
In assay [7] the target is Plasmodium falciparum protein kinase 6 (PK6, PF3D7_1337100) (UniProt Q8IDW1). Nature of the assay: PfPK6 kinase inhibitors, biochemical, TCAMS library (AID 1159586). The note with it: recombinant PfPK6, Kinase-Glo ATP depletion luminescence.
Assay [8] addresses Protein kinase 7 (PK7), Plasmodium falciparum 3D7 (PF3D7_0213400) (UniProt Q7YTF7). Nature of the assay: inhibition of Plasmodium PK7 catalytic activity – biochemical, TCAMS antimalarial set, Kinase-Glo luminescence (AID 1159587). The note with it: recombinant PfPK7, Kinase-Glo ATP depletion luminescence.
The target in assay [9] is Calcium-dependent protein kinase 4 (Plasmodium falciparum (isolate 3D7)) (UniProt Q8IBS5). Nature of the assay: PfCDPK4 kinase inhibitors, biochemical, TCAMS library (AID 1159588; cut-off not given, nearly all actives have IC50 up to about 0.91 µM). The note with it: recombinant PfCDPK4, Kinase-Glo ATP depletion luminescence.
In assay [10] the test system is Aerobactin synthetase IucA (Klebsiella pneumoniae). Nature of the assay: inhibition of K. pneumoniae IucA enzyme – biochemical, Tocris library, absorbance (AID 1345561).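 Further: 100% = enzyme without compound and 0% = no enzyme.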 Particulars: purified IucA enzyme assay, absorbance (OD) read-out; stronger effect = lower value;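 tested at 8 µM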.
A short description of assay [11]: viability loss with induced miR-34 in A549 – imaging, A549 dox-inducible miR-34, nuclei and caspase counts, primary screen (AID 1347080;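 active means compounds whose cell count with miR-34 switched on is under 0.7 times the count with it off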). The note with it: A549 miR-34 inducible, Hoechst nuclei count, 48 h.
A short description of assay [12]: MELAS cybrid and Rieske KO viability enhancers – cell-based, MELAS cybrids, Rieske KO mouse fibroblasts, CellTiter-Glo, primary screen (AID 1508586;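 active means mean z-score across replicates of 1.96 or higher in either the MELAS or the Rieske mutant cell line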;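 further: z relative to plate mean and SD of compound and empty wells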). Particulars: low glucose.
Assay [13] can be described thus: galactose survival enhancers in mitochondrial complex I cybrids – cell-based, galactose medium, ATP luminescence, primary screen (AID 1645843;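 active means z-score of at least 1.8 in each of two replicates, scored against plate mean and spread of sample wells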;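 further: positive z means more ATP and so rescue of galactose-driven cybrid death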). The note with it: complex I mutant cybrid cells, 72 h, stronger effect = higher value.
Assay [14] is described as follows: blockers of polyQ-driven CASP3 activation – cell-based (AID 1583). The note with it: polyglutamine-induced caspase-3 activation, cell assay; stronger effect = higher value;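 tested at 10 µM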.
Assay [15] can be described thus: yeast 75Q aggregation reduction – 75Q-TubU reporter (AID 1593). The note with it: Yeast 75Q polyglutamine aggregation reporter.
Assay [16] is described as follows: restoration of touch response, mutant HTT neurons – whole organism, C. elegans mechanosensory neurons, N-terminal huntingtin (AID 1599). The note with it: C. elegans polyQ-huntingtin mechanosensory neurons, stronger effect = higher value.
Assay [17] can be described thus: blockers of cytochrome c efflux from mitochondria – biochemical, purified mitochondria (AID 1603).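 Further: mouse liver mitochondria challenged with calcium chloride; signal normalized to the plate average as 100%.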 The note with it: stronger effect = lower value.
Assay [18] in a line: polyglutamine aggregate formation blockers (AID 1604). Particulars: polyglutamine-induced protein aggregation inhibition assay; stronger effect = higher value; tested at 2.5 µM.
Assay [19] in a line: glutamate transport activators, MN-1 cells, MN-1 cell line (AID 1612).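 Further: tested at 1 µM final; 0% = mean of DMSO vehicle wells on each plate; positive means more glutamate uptake than control and negative means less.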 Particulars: MN-1 motor neuron cells, stronger effect = higher value.
Assay [20] is described as follows: GFP-Q80 aggregate reduction, neuronal-like cells, cell-based, NGF-treated PC12, GFPQ80 (AID 1614).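 Further: lower means fewer inclusions and 0 means no inclusions at all.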 Particulars: PC12 NGF-treated GFP-polyQ80 inclusion reduction.
Assay [21] in a line: 75Q-TubH aggregate inhibition, S. cerevisiae, yeast (AID 1616). The note with it: S. cerevisiae 75Q-TubH polyglutamine aggregation suppression; stronger effect = higher value.
Assay [22] can be described thus: modulation of C. elegans fzo-1 (AID 1259413).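 Further: fzo-1 mutant C. elegans worms in liquid wells.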 The note with it: C. elegans fzo-1 modulator screen, mean read-out; stronger effect = higher value.
The nature of assay [23]: EMT-state selective cytotoxicity in co-culture – imaging, PC-3E GFP, TEM4-18 mCherry, primary screen (AID 1345086;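 active means compounds killing one labelled cell type while sparing the other, by normalised counts and ratio limits, not self-fluorescent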;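 further: cells exposed to compound for 72 h before imaging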;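 on red/green cell ratio (normalised): normalised mesenchymal count divided by normalised epithelial count so high means epithelial killing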). The note with it: PC-3E GFP / TEM4-18 mCherry co-culture, imaging cell counts, at 1 µM.
Assay [24] deals with NAD(+) hydrolase SARM1 (Homo sapiens) (UniProt Q6SZW1). Nature of the assay: blocking NAD cleavage by SARM1 SAM-TIR – cell lysate, NAD-Glo luminescence (AID 1508614;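 active means compound whose remaining NAD level is above about 45 nM, limit read from the data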). Particulars: SAM-TIR HEK293T lysate NADase, at 1 µM, stronger effect = higher value.
Assay [25] deals with Mitogen-activated protein kinase 7 (Homo sapiens) (UniProt Q13164). Nature of the assay: Gal4-ERK5 driven luciferase induction – cell-based, HTS, primary screen (AID 1508626;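 active means luciferase signal above three times the same-plate solvent-only control wells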;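 further: luciferase driven by Gal4-ERK5 fusion binding five Gal4 sites before minimal TATA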). The note with it: HeLa Gal4-ERK5 transactivation, 18 h, at 5 µM, stronger effect = higher value.
The mark [26] stands for this setting: stronger effect = lower value, cell number ratio, induced over uninduced.
The mark [27] stands for this setting: measured here: relative caspase fold change +Dox/-Dox.
The mark [28] stands for this setting: measured here: total cells with miR-34 induction, stronger effect = lower value.
Setting [29] is: measured here: total cells without miR-34 induction.
Setting [30] is: MELAS cybrid survival, CellTiter-Glo 48 h, stronger effect = higher value.
Setting [31] is: Rieske KO mouse fibroblast survival, CellTiter-Glo 72 h.

Several values for one entry are separate records, joined by “and”; a condition that tells them apart may be missing. Identical values can stand only once. For some of these results: Results with a measured potency or affinity are listed apart. Activity calls are given as the source filed them. Unless noted, how the calls were made is not given here.

Sequence of Protein kinase 7 (PK7), Plasmodium falciparum 3D7 (PF3D7_0213400) (Q7YTF7 1-343): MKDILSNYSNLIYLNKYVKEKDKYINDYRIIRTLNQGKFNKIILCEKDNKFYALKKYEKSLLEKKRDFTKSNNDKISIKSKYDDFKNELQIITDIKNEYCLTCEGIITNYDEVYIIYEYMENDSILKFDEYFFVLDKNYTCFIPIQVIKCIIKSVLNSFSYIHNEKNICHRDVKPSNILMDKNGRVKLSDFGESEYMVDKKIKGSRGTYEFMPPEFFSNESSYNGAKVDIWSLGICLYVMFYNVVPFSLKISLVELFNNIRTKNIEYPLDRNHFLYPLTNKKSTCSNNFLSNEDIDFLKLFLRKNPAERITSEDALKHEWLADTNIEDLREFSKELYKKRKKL
Sequence of Calcium-dependent protein kinase 4 (Plasmodium falciparum (isolate 3D7)) (Q8IBS5 whole entry, looked up): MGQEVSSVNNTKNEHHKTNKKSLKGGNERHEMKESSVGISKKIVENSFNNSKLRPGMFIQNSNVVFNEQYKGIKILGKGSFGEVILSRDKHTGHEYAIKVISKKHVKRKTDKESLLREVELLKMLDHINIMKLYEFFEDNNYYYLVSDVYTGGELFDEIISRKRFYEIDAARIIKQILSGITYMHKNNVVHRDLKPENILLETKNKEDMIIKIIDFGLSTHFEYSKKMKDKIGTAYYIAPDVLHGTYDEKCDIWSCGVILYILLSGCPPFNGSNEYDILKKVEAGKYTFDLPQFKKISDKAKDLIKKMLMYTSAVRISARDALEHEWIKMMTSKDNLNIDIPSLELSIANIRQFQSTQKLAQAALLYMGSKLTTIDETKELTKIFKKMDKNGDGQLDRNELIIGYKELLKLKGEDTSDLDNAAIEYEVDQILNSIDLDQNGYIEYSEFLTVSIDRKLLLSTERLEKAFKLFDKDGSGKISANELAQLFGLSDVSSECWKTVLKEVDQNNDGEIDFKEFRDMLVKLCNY
Sequence of L-lactate dehydrogenase (Plasmodium falciparum (isolate CDC / Honduras)) (Q27743 whole entry, looked up): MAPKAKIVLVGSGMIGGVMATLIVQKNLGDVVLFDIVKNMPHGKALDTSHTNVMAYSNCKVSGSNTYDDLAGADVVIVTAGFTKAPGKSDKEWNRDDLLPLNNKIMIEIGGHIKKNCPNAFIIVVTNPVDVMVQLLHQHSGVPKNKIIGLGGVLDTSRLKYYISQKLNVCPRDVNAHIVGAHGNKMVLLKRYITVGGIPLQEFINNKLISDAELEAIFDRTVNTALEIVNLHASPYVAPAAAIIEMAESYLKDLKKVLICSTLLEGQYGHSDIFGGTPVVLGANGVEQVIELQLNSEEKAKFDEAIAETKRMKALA
Sequence of Calcium-dependent protein kinase 1 (Plasmodium falciparum (isolate 3D7)) (P62344 whole entry, looked up): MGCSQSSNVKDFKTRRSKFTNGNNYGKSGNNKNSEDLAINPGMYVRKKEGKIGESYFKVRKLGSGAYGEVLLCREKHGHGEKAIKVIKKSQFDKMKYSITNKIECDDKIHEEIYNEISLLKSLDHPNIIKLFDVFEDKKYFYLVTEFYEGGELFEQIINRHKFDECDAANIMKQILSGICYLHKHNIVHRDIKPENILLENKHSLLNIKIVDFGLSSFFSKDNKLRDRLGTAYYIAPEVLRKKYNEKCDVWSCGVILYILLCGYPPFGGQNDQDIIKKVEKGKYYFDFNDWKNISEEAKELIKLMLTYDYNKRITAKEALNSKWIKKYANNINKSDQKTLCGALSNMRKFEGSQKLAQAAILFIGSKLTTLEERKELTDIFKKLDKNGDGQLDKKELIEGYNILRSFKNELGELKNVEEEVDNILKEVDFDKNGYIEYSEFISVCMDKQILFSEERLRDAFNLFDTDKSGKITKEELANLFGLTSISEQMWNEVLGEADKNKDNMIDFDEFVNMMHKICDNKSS
Sequence of Plasmodium falciparum protein kinase 6 (PK6, PF3D7_1337100) (Q8IDW1 1-305): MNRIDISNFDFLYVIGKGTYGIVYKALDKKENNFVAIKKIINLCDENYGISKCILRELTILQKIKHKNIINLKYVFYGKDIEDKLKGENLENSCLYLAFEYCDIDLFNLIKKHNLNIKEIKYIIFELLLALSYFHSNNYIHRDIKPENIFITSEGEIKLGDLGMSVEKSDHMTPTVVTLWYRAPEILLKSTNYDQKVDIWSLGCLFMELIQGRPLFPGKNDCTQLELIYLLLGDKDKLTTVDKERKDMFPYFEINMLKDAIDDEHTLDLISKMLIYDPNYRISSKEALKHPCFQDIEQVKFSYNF
Sequence of Mitogen-activated protein kinase 7 (Homo sapiens) (Q13164 whole entry, looked up, the tested form may be a part): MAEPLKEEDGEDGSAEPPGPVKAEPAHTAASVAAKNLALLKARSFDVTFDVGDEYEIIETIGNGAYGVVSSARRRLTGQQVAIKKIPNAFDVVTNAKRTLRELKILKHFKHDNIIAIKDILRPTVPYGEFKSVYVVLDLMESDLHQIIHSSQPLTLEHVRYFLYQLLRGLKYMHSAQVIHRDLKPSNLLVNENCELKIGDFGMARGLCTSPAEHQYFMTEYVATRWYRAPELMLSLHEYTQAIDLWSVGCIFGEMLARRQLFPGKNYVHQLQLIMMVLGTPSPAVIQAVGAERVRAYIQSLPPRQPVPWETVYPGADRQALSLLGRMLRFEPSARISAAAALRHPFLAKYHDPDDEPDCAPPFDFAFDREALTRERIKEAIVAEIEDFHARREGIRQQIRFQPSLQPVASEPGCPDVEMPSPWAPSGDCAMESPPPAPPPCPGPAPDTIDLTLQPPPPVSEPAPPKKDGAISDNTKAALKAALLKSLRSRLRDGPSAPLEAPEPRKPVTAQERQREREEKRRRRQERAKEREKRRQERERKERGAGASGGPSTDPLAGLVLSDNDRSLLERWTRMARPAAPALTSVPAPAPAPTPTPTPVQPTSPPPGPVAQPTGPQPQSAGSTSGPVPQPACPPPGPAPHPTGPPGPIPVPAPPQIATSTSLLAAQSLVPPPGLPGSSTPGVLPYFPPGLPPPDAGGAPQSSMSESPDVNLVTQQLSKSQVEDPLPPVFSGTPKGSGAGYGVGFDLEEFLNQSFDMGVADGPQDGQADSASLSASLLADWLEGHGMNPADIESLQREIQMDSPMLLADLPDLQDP
Sequence of NAD(+) hydrolase SARM1 (Homo sapiens) (Q6SZW1 whole entry, looked up, the tested form may be a part): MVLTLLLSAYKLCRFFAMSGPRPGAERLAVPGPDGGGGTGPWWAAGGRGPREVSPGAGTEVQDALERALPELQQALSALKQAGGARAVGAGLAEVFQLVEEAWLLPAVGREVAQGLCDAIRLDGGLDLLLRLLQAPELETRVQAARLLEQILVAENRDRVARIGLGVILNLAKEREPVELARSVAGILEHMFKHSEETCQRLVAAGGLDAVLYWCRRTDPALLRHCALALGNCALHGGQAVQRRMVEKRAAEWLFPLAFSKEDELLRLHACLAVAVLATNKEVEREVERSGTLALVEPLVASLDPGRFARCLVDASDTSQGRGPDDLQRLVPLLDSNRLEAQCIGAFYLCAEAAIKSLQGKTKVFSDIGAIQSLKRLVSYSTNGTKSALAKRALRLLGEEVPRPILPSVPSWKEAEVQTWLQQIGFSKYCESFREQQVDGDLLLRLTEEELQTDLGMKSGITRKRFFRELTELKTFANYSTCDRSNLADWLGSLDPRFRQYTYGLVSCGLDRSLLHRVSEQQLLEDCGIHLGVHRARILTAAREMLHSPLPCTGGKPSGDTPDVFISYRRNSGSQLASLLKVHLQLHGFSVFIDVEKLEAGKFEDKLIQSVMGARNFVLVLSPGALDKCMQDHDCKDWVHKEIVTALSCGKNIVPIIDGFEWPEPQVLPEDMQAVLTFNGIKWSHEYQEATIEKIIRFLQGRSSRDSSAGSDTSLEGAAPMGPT

By inhibition is commonly meant the drop in the measured response relative to a control, in per cent. A word on the viability: it is a read-out of living cells in per cent, often relative to untreated cells. Usually remaining activity stands for the signal under treatment as a percentage of the control signal. On to `COc1ccc(Cl)cc1NC(=O)Nc1cc(C)nc2ccccc12`, for which the growth inhibition in assay [1] is 99% (active); in [4] it was 101% (active). Also, the inhibition in assay [2] is 10% (inactive); in assay [3], -3% (inactive). Also, the parasite load remaining in assay [5] is 55.8% (inactive). Moreover, the viability in assay [5] stood at 153%. For the same compound, the result in [6], in assay [7], in assay [8] and in assay [9] was inactive. Further, in assay [10], the remaining activity is 102% (inactive). Besides, the fold change was 0.905 (inactive) and 1.03 (inactive) in [11] (setting [26]); 0.387 and 0.813 in assay [11] (setting [27]). The cell count in assay [11] (setting [28]) was 6720 and 4040; in [11] (setting [29]), 7420 and 3920. Also, the z-score in assay [12] (setting [30]) is -0.407 (inactive); in [12] (setting [31]), 0.602; in assay [13], -0.645 (inactive).

On to `CCc1c(C)nc2nc(Cc3cccc(F)c3)nn2c1N1CCN(c2ccccn2)CC1`, for which the growth inhibition was 98% (active) in [1] and 100% (active) in [4]. Moreover, the inhibition is -4% (inactive) in [2] and -1% (inactive) in assay [3]. In addition, the result in assay [6], in [7], in assay [8] and in [9] was inactive.

Regarding `FC(F)(F)c1cccc(C=NNc2nc3ccccc3[nH]2)c1`, the values for the growth inhibition in assay [1] and in assay [4] were 99% (active) and 101% (active), respectively. Also, the inhibition in assay [2] is 1% (inactive); in assay [3], 0% (inactive). The outcome in assay [6], in assay [7], in assay [8] and in assay [9] was inactive.

On to `Cc1cnc(N)c(/C=C/c2cncc(C(=O)NCCc3ccc(Cl)cc3Cl)c2)c1`, for which the growth inhibition in [1] was 100% (active). In addition, the inhibition in assay [2] was 2% (inactive). For the same compound, the result in [6], in assay [7], in [8] and in assay [9] was inactive.

As to `N#CC(CC(=O)c1ccc(Cl)cc1)c1cccc(F)c1` (stereo not given), the growth inhibition is 4% (inactive) in [1] and 97% (active) in assay [4]. The inhibition in assay [2] was 5% (inactive); in assay [3], 4% (inactive). For the same compound, the result in assay [6], in assay [7], in [8] and in assay [9] was inactive.

As for `O=C(Cc1cnc[nH]1)Nc1ccc(-c2cccc(-c3nc4ccc(F)cc4[nH]3)c2)cc1`, the growth inhibition in assay [1] was 70% (active); in [4], 100% (active). The values for the inhibition in assay [2] and in [3] were 28% (inactive) and 4% (inactive), respectively. Further, the result in [6], in assay [7], in assay [8] and in assay [9] was inactive.

Consider `C=C[C@H]1CN2CC[C@H]1C[C@@H]2[C@@H](O)c1ccnc2ccc(OC)cc12`, for which the inhibition in assay [14] was 12.3%; in [2], -11% (inactive); in [3], -3% (inactive). In assay [15], the score was found to be 1.3. The compound further registered a rescue above control in assay [16] of -0.47. In assay [17], the cytochrome c release ratio was found to be 1.12. The compound also yielded an inhibition of aggregation in assay [18] of 54.5%. The compound further showed a glutamate uptake change in [19] of 12.1%. In assay [20], this compound displayed an inclusion score of 2. The aggregation suppression score in [21] came to 1.24. The values for the growth inhibition in assay [1] and in [4] were 95% (active) and 98% (active), respectively. The outcome in assay [6], in assay [7], in assay [8] and in assay [9] was inactive. The mean signal in [22] is 302 (active). The red/green cell ratio (normalised) in assay [23] (actives lie on both sides, counts scaled to control wells, 1 = unselective) was 1.14 (inactive). Also, the normalised cell number in [23] (measured here: epithelial PC-3E GFP cell survival) worked out at 1.07; in assay [23] (measured here: mesenchymal TEM4-18 mCherry cell survival), 1.22. For the same compound, the fold change in [11] (setting [26]) is 0.965 (inactive) and 0.96 (inactive) and 0.929 (inactive); in assay [11] (setting [27]), 1.07 and 0.67 and 3.94. For the same compound, the cell count was 9710 and 7980 and 11400 in assay [11] (setting [28]); 10100 and 8310 and 12200 in assay [11] (setting [29]). Besides, the z-score in assay [12] (setting [30]) was 0.598 (inactive); in assay [12] (setting [31]), 0.401; in assay [13], 0.055 (inactive). Also, the remaining NAD in assay [24] was 10 nM (inactive). Besides, the luciferase signal in assay [25] was 84 AU (inactive).
